The source of these data is PubChem BioAssay AID619 (University of Pittsburgh Molecular Library Screening Center, 2007).

Structures are written as SMILES. Screen size: about 97,000 compounds; about 520 (0.54%) were called active.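 The calls were made as follows: active = inhibition of 50% or more in the single-concentration screen; inactive = inhibition below 50%.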 What follows is part of a selection rich in actives, with near analogues and random picks from the rest.

The assay deals with Serine/threonine-protein kinase PLK1 (Homo sapiens) (UniProt P53350). Briefly: Plk1 peptide phosphorylation blockers – biochemical, TR-FRET, primary screen (AID 619).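 Also: 0% = DMSO max control and 100% = H-89 dihydrochloride min control.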 The note with it: recombinant PLK1 kinase, at 10 µM, hits give high values. (TR-FRET usually uses a lanthanide donor and a delayed reading to cut background.)
Chain of Serine/threonine-protein kinase PLK1 (Homo sapiens) (P53350 whole entry, looked up): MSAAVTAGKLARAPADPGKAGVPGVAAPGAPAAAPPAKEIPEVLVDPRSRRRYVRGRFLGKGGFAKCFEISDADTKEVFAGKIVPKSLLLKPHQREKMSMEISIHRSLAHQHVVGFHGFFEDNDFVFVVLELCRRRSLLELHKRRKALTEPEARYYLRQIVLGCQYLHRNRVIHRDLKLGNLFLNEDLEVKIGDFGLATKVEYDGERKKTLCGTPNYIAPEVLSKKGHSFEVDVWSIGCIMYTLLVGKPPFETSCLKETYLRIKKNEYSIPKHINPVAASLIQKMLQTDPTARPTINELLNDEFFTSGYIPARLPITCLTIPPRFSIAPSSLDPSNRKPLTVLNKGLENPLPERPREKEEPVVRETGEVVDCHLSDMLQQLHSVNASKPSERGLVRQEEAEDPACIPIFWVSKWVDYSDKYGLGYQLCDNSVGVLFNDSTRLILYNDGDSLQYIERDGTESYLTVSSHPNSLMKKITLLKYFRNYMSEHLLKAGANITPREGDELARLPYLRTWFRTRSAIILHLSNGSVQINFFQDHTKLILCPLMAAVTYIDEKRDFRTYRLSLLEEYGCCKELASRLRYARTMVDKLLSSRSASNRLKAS
On to `Cc1ccc(-c2nc(CS(=O)CC(=O)NC3CCCC3)c(C)o2)cc1` (centres undefined), for which the inhibition – broadly, the change of the read-out against control, counted positive when it falls – is 62.6% (active).
In the case of `Cc1ccc(C(=O)NCCNS(=O)(=O)c2ccccc2)cc1`, the inhibition is -5.51% (inactive).
For `Cn1c(=O)c2c(SCC(=O)N3CCOCC3)nc(C3CC3)nc2n(C)c1=O`, the inhibition was 36.6% (inactive).
With `Cc1cccc(N(CC(=O)N2CCOCC2)S(C)(=O)=O)c1` the figure was -16.7% (inactive); with `Cc1nc2cc(NC(=O)CSc3nc4c(C)cccc4cc3C#N)ccc2s1`, -34.1% (inactive).
Turning to `Cc1cc(OCCOc2cccc3cccnc23)c(C)cc1Cl`, the inhibition is -13.9% (inactive).
The value for `COc1cc(OC)cc(-c2cc3nc(C4CCN(C(=O)OC(C)(C)C)CC4)cc(=O)n3[nH]2)c1` was -8.81% (inactive); that for `CCOC(=O)Cc1csc(NC(NC(=O)OCC)(C(F)(F)F)C(F)(F)F)n1` was -10.9% (inactive).
The value for `COc1ccc(C(=O)Nc2ncc3c(n2)-c2ccccc2CC3)cc1` was -1.84% (inactive).
With `Fc1ccc(N2N=C(c3cccs3)CC2c2ccco2)c(F)c1` (centres undefined) the figure was -0.33% (inactive); with `Cc1ccc(NC(=O)c2ccc(CSc3ncnc4nc[nH]c34)cc2)c(C)c1`, 27.2% (inactive); with `CCCc1nc(NCc2ccc3c(c2)OCO3)c2nnn(Cc3ccccc3Cl)c2n1`, -9.3% (inactive).
In the case of `Cc1ccccc1OCc1nnc(SCC(=O)N2c3ccccc3Sc3ccc(Cl)cc32)o1`, the inhibition was 3.98% (inactive).
The value for `O=C(O)c1ccccc1NC(=S)NC(NC(=O)c1ccccc1[N+](=O)[O-])C(Cl)(Cl)Cl` (centres undefined) was -10.3% (inactive); that for `CCC(C)(C)n1nnnc1CN1CCN(c2nc3ccc(C)cc3cc2C#N)CC1` was -9.44% (inactive).
The value for `Cc1cc(S(=O)(=O)NC2CCCCC2)ccc1OCC(=O)NCc1cccnc1` was -6.44% (inactive); that for `CCOC(=O)N1CCN(C(c2cccnc2)c2ccc3cccnc3c2O)CC1` (centres undefined) was 5.49% (inactive).
As for `CCCOn1c(-n2nc(C)cc2C)nc2ccccc2c1=O`, the inhibition was -12.7% (inactive).
The value for `Cc1ccc(C2=CSC3=NS(=O)(=O)CCN23)cc1C` was -12.2% (inactive).
The value for `O=C(O)CCC(=O)NCc1ccc(C(=O)O)cc1` was -9.7% (inactive).
`CC(=O)C1=C(C)NC(=O)NC1c1cc(Br)ccc1OCC#N` (centres undefined): the inhibition is -9.62% (inactive).
With `Fc1ccccc1COc1ccccc1CNCc1ccncc1` the figure was -5.47% (inactive); with `C=CCn1c(SCC(=O)c2c(N)n(C)c(=O)n(C)c2=O)nc2sc(CC)cc2c1=O`, -9.06% (inactive).
For the compound `Oc1ccc(-c2onc3ccc(Cl)cc23)cc1`, the inhibition is 7.69% (inactive).
With `COc1ccc(C2CC(c3ccc(C)cc3)Nc3nc(N)nn32)cc1` (centres undefined) the figure was -3.47% (inactive); with `Cc1onc(-c2ccccc2)c1C(=O)Nc1ccccc1C#N`, 66.8% (active); with `O=C(c1cccc(F)c1)N1CCC(O)(c2cccnc2)CC1`, -11.3% (inactive).
With `O=C(c1ccc(F)cc1)c1c[nH]c(C(=O)NCc2cccnc2)c1` the figure was 3.12% (inactive); with `CCN1CCN(C(=O)C2(NC(=O)Nc3cccc(F)c3)CCCCC2)CC1`, -9.1% (inactive); with `C[N+]1(CCNC(=O)/C=N/O)CCCCC1`, 95.9% (active).
With `Cc1ccc(N2C(=O)S/C(=C/c3cn(C)c4ccccc34)C2=O)cc1` the figure was -7.68% (inactive); with `COc1ccc(-c2nnc(SCC(=O)NC3CCCCC3)o2)cc1OC`, -12.8% (inactive); with `CCOc1ccccc1C1CC(c2ccccc2)Nc2nc(N)nn21` (centres undefined), 64% (active).
Turning to `CCN(CC)CCNc1ccc(Cl)cc1[N+](=O)[O-]`, the inhibition is -12.3% (inactive).
Turning to `O=C(Nc1ccc2c(c1)OCCO2)C(c1ccc(F)cc1)N1CCCCC1` (centres undefined), the inhibition is 1.96% (inactive).
The value for `CCc1nnc(NC(=O)c2cccs2)s1` was 60.3% (active); that for `Cc1ccc(N2C(=O)C(Cc3ccccc3)NC2=S)cc1` (centres undefined) was -4.76% (inactive).
With `COCc1nnc(NC(=O)CS(=O)(=O)Cc2ccccc2)s1` the figure was -4.96% (inactive).
With `C=CCNc1nc(N)c(C(=C(C#N)C#N)c2ccccc2)s1` the figure was -9.14% (inactive); with `COc1ccc(-n2cnc3cc(NCc4ccco4)ccc32)cc1`, -1.91% (inactive).
For `CCOC(=O)c1c(NC(=S)Nc2ccccc2)sc2c1CCN(C)C2`, the inhibition is -13.1% (inactive).
The value for `CCn1c(SCCC(C)C)nnc1-c1c[nH]c2ccccc12` was 57.8% (active); that for `CCN1C(=O)C(CC(=O)Nc2cc(C)ccc2C)SC1=Nc1ccc(S(N)(=O)=O)cc1` (centres undefined) was -2.89% (inactive); that for `CC1(C)Cc2c(sc3nc(SCC(=O)NCc4ccccc4)n(-c4ccccc4)c(=O)c23)CS1` was -3.27% (inactive).
As to `O=C(CCS(=O)(=O)c1ccccc1)Nc1nc2c(s1)CCCC2`, the inhibition was 68.7% (active).
The value for `c1cncc(-c2nnc3n2C2(CCCCC2)Cc2ccccc2-3)c1` was -8.5% (inactive); that for `CC(=O)c1cn(CCCCCCCCCCn2cc(C(C)=O)c(=O)[nH]c2=O)c(=O)[nH]c1=O` was -6.55% (inactive).
The value for `Cn1nc(-c2ccccc2)c(CSc2cccc(Cl)c2)c1Cl` was -5.77% (inactive); that for `CC(=O)N/C(=C/c1ccc(Cl)cc1)C(=O)NCCc1c[nH]c2ccccc12` was -8.99% (inactive); that for `CCCCNc1nc2c(c(=O)[nH]c(=O)n2C)n1CCOc1ccccc1` was -13.6% (inactive).
The value for `CN(Cc1ccccc1)C(=O)COc1ccccc1` was -6.87% (inactive).
Take `CCC(C)Sc1nc(C)nc2c1c(=O)n(C)c(=O)n2C` (centres undefined): the inhibition was 52.6% (active).
`CN(C)/C=C(\C#N)C(=O)c1cccnc1Oc1ccc(F)cc1F`: the inhibition is -4.48% (inactive).
With `CCOc1ccc(CN(Cc2ccco2)S(=O)(=O)c2ccc(-n3cnnn3)c(OC)c2)cc1`, the inhibition was -4.62% (inactive).
With `COC(=O)c1ccc(CSc2nnc(NC(C)C)s2)cc1` the figure was -15% (inactive); with `CC/C(=N/Nc1ccccc1)c1cnnc(SC)n1`, -14.3% (inactive); with `c1ccc(CCC2=NCCn3cccc32)cc1`, -1.03% (inactive).
Consider `CC(C)(C)N1CC(c2nc3ccccc3n2Cc2ccc(F)cc2)CC1=O` (centres undefined), for which the inhibition was -8.27% (inactive).
With `CCCc1nnc(NC(=O)CN2C(=O)c3ccccc3S2(=O)=O)s1` the figure was -11% (inactive).
As to `Cc1ccccc1-n1c(C)cc(/C=N/NC(=O)c2ccc(CN3CCOCC3)cc2)c1C`, the inhibition was -16% (inactive).
The value for `COc1ccc(C(=O)c2c(C)oc3cc([N+](=O)[O-])c(O)c([N+](=O)[O-])c23)cc1` was -2.19% (inactive); that for `Cc1ccc(S(=O)(=O)N(C)CC(=O)NC2CCCC2)cc1` was -5.15% (inactive).
With `COCCCNC(=O)C1CC(=O)N(CCc2ccccc2)C1` (centres undefined) the figure was -12.8% (inactive); with `Cc1ccc(S(=O)(=O)c2c(COC(=O)c3cccc(Cl)c3)c(-c3ccccc3)nn2C)cc1`, 3.59% (inactive); with `Nc1ccc(-n2nncc2-c2ccco2)cc1`, -4.39% (inactive).
The value for `COc1ccc2ccccc2c1CNCc1ccccn1` was -6.16% (inactive).
With `CCCC(C(=O)n1nc(C)cc1C)C(NS(=O)(=O)c1ccc(C)cc1)c1ccccc1` (centres undefined), the inhibition is -12% (inactive).
The value for `Cc1cc(C)c(OCC(=O)N/N=C/c2ccco2)c(C)c1` was 6.14% (inactive); that for `COc1ccc(C(C#N)N2N=C(C)CC2(C)C)cc1` (centres undefined) was -2.1% (inactive); that for `O=C1c2ccccc2C(Nc2ccc3c(c2)OCCO3)N1Cc1ccco1` (centres undefined) was -13.3% (inactive).
For `Cc1oc2nc(SCC(=O)NCc3cccnc3)nc(N)c2c1C`, the inhibition was 5.49% (inactive).
Turning to `CN(C)/C=C/C(=O)c1ccccc1F`, the inhibition was -7.63% (inactive).
The value for `CC1CCN(S(=O)(=O)c2ccc(S(=O)(=O)NCc3ccco3)cc2)CC1` was -3.69% (inactive); that for `CCC(C)Sc1nnc(-c2c[nH]c3ccccc23)n1CCOC` (centres undefined) was -10.2% (inactive).
On to `Cc1onc(-c2ccccc2)c1C(=O)N1CCOCC1`, for which the inhibition was -6.08% (inactive).
With `Cc1noc(C)c1COC(=O)c1cc2ccccc2cc1O` the figure was -5.75% (inactive); with `CCCC(=O)n1nc(-c2ccccc2)nc1N`, -4.99% (inactive); with `COC(=O)/C=C/C(=O)NCc1ccco1`, -9.17% (inactive).
As for `Cc1nn(C)c(Oc2ccccc2)c1[N+](=O)[O-]`, the inhibition was -6.21% (inactive).
For `Cc1ccc(S(=O)(=O)NCC(C)NS(C)(=O)=O)cc1` (centres undefined), the inhibition was -7.03% (inactive).
Consider `CCc1ccccc1NC(=O)c1cccs1`, for which the inhibition was -6.58% (inactive).
Take `CC1CN(c2cc(=O)n(-c3cccc(Br)c3)c(=O)[nH]2)CC(C)O1` (centres undefined): the inhibition is -9.28% (inactive).
Regarding `CCOc1ccccc1C1CC(c2ccc(Cl)cc2)Nc2nc(N)nn21` (centres undefined), the inhibition is -12.7% (inactive).
For the compound `CN1CCN(c2cc(=O)n(-c3ccc(Cl)cc3)c(=O)[nH]2)CC1`, the inhibition was 67.4% (active).
The value for `CCCSc1nc2c(c(=O)n(C)c(=O)n2C)n1Cc1ccc(C)cc1` was 6.87% (inactive).
With `FC(F)(F)c1cc(C(F)(F)F)c2ccc(N3CCN(c4ccccc4)CC3)nc2n1` the figure was -4.18% (inactive); with `CC1CCN(c2ccc(S(=O)(=O)Nc3cc(C(=O)O)cc(C(=O)O)c3)cc2[N+](=O)[O-])CC1`, -8.56% (inactive); with `Cc1ccc(-n2c(CNc3ccc(F)cc3)nnc2SCC(=O)N2CCOCC2)cc1`, -8.34% (inactive).
Regarding `CCOC(=O)c1cc(C#N)c(N2CCCCC2)nc1-c1ccccc1`, the inhibition is -7.56% (inactive).
`CC(C)C[C@@H](N)c1nnc(SCC(=O)c2ccc(Cl)cc2)o1`: the inhibition was -3.08% (inactive).
With `COc1ccccc1CNC(=O)c1ccc(SC)cc1OC` the figure was -11.5% (inactive); with `O=c1cc(C(F)(F)F)[nH]c(=O)n1C1CCCCC1`, -12.1% (inactive); with `Cc1ccc(-c2nc(CS(=O)CC(=O)N3CCN(c4ncccn4)CC3)c(C)o2)cc1` (centres undefined), 68.5% (active).
`CCOc1ccc(S(=O)(=O)N2CCCCCC2)c2ccccc12`: the inhibition was -17.7% (inactive).
